# Legend:
# Assay type in all cases: functional
# Plasmodium falciparum [1] = test: GSK_TCMDC: Inhibition of Plasmodium falciparum 3D7 in whole red blood cells, using parasite LDH activity as an index of growth. Test compounds present at 2uM
# Plasmodium falciparum [2] = test: GSK_TCMDC: Inhibition of Plasmodium falciparum Dd2 in whole red blood cells, using parasite LDH activity as an index of growth. Test compounds present at 2uM
# HepG2 = test: GSK_TCMDC: Percent inhibition of human HepG2 cell line. Test compounds present at 10uM.
Structure (SMILES),Inhibition (Plasmodium falciparum [1]) [%],Inhibition (Plasmodium falciparum [2]) [%],Inhibition (HepG2) [%]
COc1ccc2nccc([C@@H](O)CN3CCC(NC(=O)/C=C/c4ccc5cc(C)[nH]c5c4)CC3)c2c1,97,93,7
CCc1cc(Cc2cnc(N)nc2N)cc(CC)c1OC,90,12,3
COC(=O)C(Cc1ccccc1)NC(=O)NC1CCN(c2ccnc(Nc3ccc(F)cc3)n2)C1 (centres undefined),90,14,0
COc1ccc2[nH]ccc(=NN=Cc3cccc(C)n3)c2c1,100,99,16
O=C(Nc1ccc([N+](=O)[O-])cc1Cl)c1cc2ccccc2cc1O,94,28,6
O=C(NCCN1CCC(NC(=O)c2ccc(-c3ccccn3)s2)CC1)c1cccc(C(F)(F)F)c1.O=C(O)C(F)(F)F,97,24,4
Cc1cc(NC(=O)Nc2ccc(Oc3ccccc3)cc2)c2ccccc2n1,91,28,2
CN(C)c1ccc(-c2csc(C(=O)NCC3CCN(Cc4ccc(C(C)(C)C)cc4)C3)c2)cc1.O=C(O)C(F)(F)F (centres undefined),97,64,29
O=C(/C=C/c1ccc(Cl)c(Cl)c1)NCCCCCN1CCC(NS(=O)(=O)c2cc(Cl)cc(Cl)c2)CC1,83,5,7
Cc1cccc2nc(-c3cccc(-c4ccc(C(=O)NCc5ccccc5S(C)(=O)=O)cc4)c3)[nH]c12,100,27,17
Cl.N#Cc1ccc2c(c1)CCN(CCC1CCC(NC(=O)/C=C/c3ccc(F)c4ccccc34)CC1)CC2 (centres undefined),95,19,29
CCCc1cc(OC)c(CC2c3cc(O)c(Cl)cc3CCN2C)cc1OC.Cl (centres undefined),100,99,19
O=C(CN1CCN(C(=O)c2ccco2)CC1)Nc1ccccc1Br,97,96,15
COc1ccc(C2CC(c3cccs3)=NN2C(=O)CNc2cccc(C#N)c2)cc1OC (centres undefined),87,35,8
O=C(Nc1ccc(OC2CCN(Cc3ccc(F)cc3)C2)cc1)c1cccs1.O=C(O)C(F)(F)F (centres undefined),94,92,2
COc1ccc(-c2ccc(NC(=O)c3cccc(Cl)c3)c(F)c2)cc1CN1CCCN(C)CC1.O=C(O)C(F)(F)F,100,42,43
CCCCc1ccc(-c2nc(NC(=O)Nc3[nH]c(-c4ccccc4)nc3C(=O)OCC)c(C(=O)OCC)[nH]2)cc1,95,26,0
Cc1ccc(NC(=O)c2ccc(Cl)c(Cl)c2)cc1-c1ccc(C(=O)Nc2ccncc2)cc1,99,79,39
Cc1c(C(=O)NCc2ccncc2)sc2nc(-c3cccc([N+](=O)[O-])c3)cn12,97,29,18
c1ccc(C(c2ccccc2)N2CCN(C(c3cccnc3)c3nnnn3C3CCCC3)CC2)cc1 (centres undefined),83,59,4
Nc1c2ccccc2nc2ccc(Cl)cc12,100,100,55

Structure (SMILES),Inhibition (Plasmodium falciparum [1]) [%],Inhibition (Plasmodium falciparum [2]) [%],Inhibition (HepG2) [%]
Cc1cccc(OC2CCN(c3ncc(C(=O)NCCCN4CCCC4=O)cc3Cl)CC2)c1,96,95,7
Cl.N=C(N)c1ccc(NN=Cc2ccc(Oc3ccc(C(=N)N)cc3)cc2)cc1,99,100,18
CC(C)N1CCC(N(Cc2ccc(-c3ccc(Cl)cc3)cc2)C(=O)Cn2c(CCc3cccc(F)c3F)nc(=O)c3ccccc32)CC1.O=C(O)C(O)C(O)C(=O)O,86,70,61
CCCNC(=O)C1Cc2cc(OC)c(OC)cc2C2(N1)C(=O)N(Cc1cccc(OC)c1)c1ccccc12 (centres undefined),91,63,11
Cl.Oc1ccc(Cc2cc(Oc3c(I)cc(CCc4ncc[nH]4)cc3I)ccc2O)cc1,100,32,10
O=C(Nc1cccc(-c2cccc(-c3nc4cc(F)ccc4[nH]3)c2)c1)c1ccncc1,92,24,28
Cc1c(CNCCCNc2cc(=O)c3ccccc3[nH]2)sc(/C=N/O)c1Br.Cl,82,0,0
CCc1c[nH]c2c(N3CCCC3=O)cc(C(=O)N[C@@H](Cc3ccccc3)[C@H](O)CNC(C)(C)c3cccc(C(F)(F)F)c3)cc12.O=CO,98,99,10
Cc1ccccc1C1CCN(C2CCC(NC(=O)/C=C/c3cccc(F)c3)CC2)CC1 (centres undefined),84,38,46
C=CCc1c(C(=O)NCC23CC4CC(CC(C4)C2)C3)nc2ccccc2c1O,86,79,40
OC(Cn1ccnc1)(c1ccc(Cl)cc1Cl)C1CCCCC1 (centres undefined),98,58,7
CN(C)CCNCc1ccc(-c2ccc(-c3nc4ccccc4[nH]3)s2)cc1.O=C(O)C(F)(F)F,100,100,0
O=C(Nc1ccc(C(F)(F)F)cc1)c1cccc(S(=O)(=O)NC2CCN(CC3CCCCC3)CC2)c1.O=C(O)C(F)(F)F,99,12,18
COc1ccc(C#Cc2ccc(-c3c(C)[nH]c(C)c(Cl)c3=O)cc2)cc1,97,97,0
N#Cc1cc([N+](=O)[O-])ccc1-n1nc(-c2cccc(Cl)c2)n(CC2CCCO2)c1=S (centres undefined),91,89,0
COc1ccc(CN2CCC(CNC(C)c3cccc4ccccc34)CC2)cc1.O=C(O)C(F)(F)F (centres undefined),100,26,58
CCCCCCCc1c2c(C)c(C(=O)OCC)nc-2cc2n1CC(C)=C2C.Cl,89,10,11
CC(=NNC(=N)N)C(=O)Nc1ccc(Cl)c(Cl)c1.O=S(=O)(O)O,100,97,0
O=C(Nc1ccc(Cl)cc1)Nc1ccc2c(c1)N1CCN=C1S2,99,100,15
CCCNC(=O)C1CCN(C(c2ccc(Cl)cc2)c2ccc(Cl)cc2)CC1,98,96,7
COc1cc(NCC(O)CNc2cc(Cl)nc3ccccc23)nc2ccccc12 (centres undefined),99,99,17

Structure (SMILES),Inhibition (Plasmodium falciparum [1]) [%],Inhibition (Plasmodium falciparum [2]) [%],Inhibition (HepG2) [%]
COc1ccccc1CN1CCC(NC(=O)c2ccc(-c3cccc(Cl)c3)s2)CC1.O=C(O)C(F)(F)F,84,9,49
COc1ccccc1CCNc1nc(C)cc(N[C@@H](Cc2ccccc2)C(=O)NCCc2ccccc2)n1.O=C(O)C(F)(F)F,100,89,16
COc1cccc(C(=O)N2CCOC(CCN3CCC(c4ccccc4)CC3)(c3ccc(Cl)c(Cl)c3)C2)c1 (centres undefined),87,63,38
CCc1cccc(-n2c(=O)c3cccnc3n2CC(=O)NC2CCCC2)c1,94,13,2
c1ccc2[nH]c(Nc3ccc(Nc4nc5ccccc5[nH]4)cc3)nc2c1,98,27,0
CCNc1cc(C)nc(Nc2ccc(NC(=O)c3ccco3)cc2)n1,95,32,24
Cc1cc(N[C@@H](CC(C)C)C(=O)NCc2cccc(F)c2)nc(NCCc2ccc(F)cc2)n1.O=C(O)C(F)(F)F,90,6,0
CCc1c(CCNCCc2cccc(CCNCCc3ccc(OC)c(OC)c3CC)c2)ccc(OC)c1OC.Cl,81,67,100
Cn1cccc1C(=O)Nc1cccc(-c2nn3ccccc3c2-c2ccnc(Nc3ccc4c(c3)OCCO4)n2)c1,95,27,12
O=C(Nc1cccc(-c2nc3ccccc3[nH]2)c1)c1cccc(NC(=O)c2ccco2)c1,91,45,9
Cc1cc2c3c(N)nc(N)nc3ccc2n1C(C)C,93,0,70
COc1cc(F)c2nccc([C@@H](O)CN3CCC(NCc4cc5c(cc4F)OCCO5)CC3)c2c1,99,45,23
CN1CCN(c2ccc(Nc3c(C(N)=O)cnc4cc(-c5ccoc5)ccc34)cc2)CC1.Cl,100,99,14
Cc1ccc(-c2nnc(Nc3ccc(CC(N)=O)cc3)c3ccccc23)cc1S(=O)(=O)NCC1CCCO1 (centres undefined),83,64,0
O=C(Nc1ccc(Br)c(C(F)(F)F)c1)c1cccc([N+](=O)[O-])c1,94,3,24
O=[N+]([O-])c1ccc(/C=N/O)nc1,80,98,80
COc1cc(F)c2ncc(Cl)c(CCN3CCC(NCc4ccc5c(c4)OCCO5)CC3)c2c1.Cl,97,92,35
COc1cc(C(=O)NCCCN2CCN(c3cccc(Cl)c3)CC2)ccc1-c1cc2cc(Cl)c(Cl)cc2[nH]1,100,86,35
Cl.N#Cc1ccc2c(c1)CCN(CCC1CCC(NC(=O)c3ccc(-c4ccccn4)s3)CC1)CC2 (centres undefined),92,9,16
Cc1ccc(NC(=O)NCCCCCN2CCC(c3c[nH]c4ccccc34)CC2)cc1I,94,5,96
Cc1ccccc1-c1cc(=O)c2cc(NC(=O)c3cccs3)ccc2o1,96,95,22

# — ChEMBL document CHEMBL1157539, “Thousands of chemical starting points for antimalarial lead identification” (Nature, 2010)
